The full data set covers some 8,800 targets. This sample favours those with a hit. About 0.5% of all pairs of compound and target were hits.
How the values were obtained:
Assay in all cases: log2 fold change, soluble protein after heating vs DMSO (PISA); higher = thermal stabilisation; K562 lysate, 10 uM; active = over 0.2 and 3.5 SD of the protein, either way, in both replicates (recomputed)
[1] = compound: NCC(=O)Nc1ccc(-n2nc(C(F)(F)F)cc2-c2ccc3c(ccc4ccccc43)c2)cc1
In short: (§1)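 K562 pellets were dounce-homogenised in PBS pH 7.4 containing 1 mM MgCl2, and the crude extract, at 1 mg/mL protein, was exposed to 10 μM compound for 30 min. Aliquots were heated for 3 min across 48°C-58°C, pooled, brought to 0.5% NP-40 at 4°C and spun at 21,000xg for 90 min, with the supernatant taken as soluble protein. TMTpro 16plex LC-MS/MS with equalised channel sums quantified that protein. Values are log-two fold changes in thermal stability relative to solvent controls, taken from duplicates.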

vorinostat = compound: O=C(CCCCCCC(=O)Nc1ccccc1)NO [vorinostat]
In short: as §1

silmitasertib = compound: O=C(O)c1ccc2c(c1)nc(Nc1cccc(Cl)c1)c1ccncc12 [silmitasertib]
In short: as §1

[2] = compound: O=C1NC(=O)C(c2cnc3ccccn23)=C1c1cn2c3c(cc(F)cc13)CN(C(=O)N1CCCCC1)CC2
In short: as §1

entospletinib = compound: c1cn2cc(-c3ccc4cn[nH]c4c3)nc(Nc3ccc(N4CCOCC4)cc3)c2n1 [entospletinib]
In short: as §1

Measured: log2 fold change

AKR1C2 (UniProt P52895)
inactive: [1] -0.008 | silmitasertib -0.011 | [2] 0.052 | entospletinib -0.014
active: vorinostat 0.504

AGPS (UniProt O00116)
Chain of UniProt O00116 (O00116 whole entry, looked up): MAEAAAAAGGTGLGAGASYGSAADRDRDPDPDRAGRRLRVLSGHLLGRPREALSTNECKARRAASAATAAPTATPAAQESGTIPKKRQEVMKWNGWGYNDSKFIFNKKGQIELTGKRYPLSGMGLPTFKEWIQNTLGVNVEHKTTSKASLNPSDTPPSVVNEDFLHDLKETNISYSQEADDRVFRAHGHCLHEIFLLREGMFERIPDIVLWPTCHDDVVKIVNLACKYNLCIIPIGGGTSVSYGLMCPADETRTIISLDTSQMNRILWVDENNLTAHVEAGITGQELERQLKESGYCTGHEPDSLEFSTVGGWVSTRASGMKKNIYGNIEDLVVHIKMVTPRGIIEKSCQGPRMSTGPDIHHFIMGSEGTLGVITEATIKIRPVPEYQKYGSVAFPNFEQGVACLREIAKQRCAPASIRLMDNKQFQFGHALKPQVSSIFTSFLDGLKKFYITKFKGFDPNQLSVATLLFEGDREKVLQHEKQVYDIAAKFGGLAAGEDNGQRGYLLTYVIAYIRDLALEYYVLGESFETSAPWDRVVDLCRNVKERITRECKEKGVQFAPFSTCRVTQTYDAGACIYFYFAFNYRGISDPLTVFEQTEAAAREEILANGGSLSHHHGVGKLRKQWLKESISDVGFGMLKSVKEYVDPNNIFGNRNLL
active: vorinostat 0.365
inactive: [1] -0.015 | silmitasertib -0.007 | [2] -0.007 | entospletinib -0.005

ASCC2 (UniProt Q9H1I8)
inactive: [1] -0.008 | vorinostat -0.048 | silmitasertib 0.077 | [2] 0.026 | entospletinib -0.017

ANKRD40 (UniProt Q6AI12)
active: [1] 0.914
inactive: vorinostat -0.217 | silmitasertib -0.088 | [2] 0.007 | entospletinib -0.057

APOB (UniProt P04114)
inactive: [1] 0.063 | vorinostat 0.154 | silmitasertib 0.007 | [2] -0.012 | entospletinib 0.05

AARS2 (UniProt Q5JTZ9)
active: vorinostat -0.243
inactive: [1] -0.004 | silmitasertib 0.085 | [2] 0.028 | entospletinib 0.035

ANXA1 (UniProt P04083)
inactive: [1] -0.013 | silmitasertib -0.007 | [2] -0.031 | entospletinib 0.011
active: vorinostat -0.255

AGL (UniProt P35573)
Chain of UniProt P35573 (P35573 whole entry, looked up): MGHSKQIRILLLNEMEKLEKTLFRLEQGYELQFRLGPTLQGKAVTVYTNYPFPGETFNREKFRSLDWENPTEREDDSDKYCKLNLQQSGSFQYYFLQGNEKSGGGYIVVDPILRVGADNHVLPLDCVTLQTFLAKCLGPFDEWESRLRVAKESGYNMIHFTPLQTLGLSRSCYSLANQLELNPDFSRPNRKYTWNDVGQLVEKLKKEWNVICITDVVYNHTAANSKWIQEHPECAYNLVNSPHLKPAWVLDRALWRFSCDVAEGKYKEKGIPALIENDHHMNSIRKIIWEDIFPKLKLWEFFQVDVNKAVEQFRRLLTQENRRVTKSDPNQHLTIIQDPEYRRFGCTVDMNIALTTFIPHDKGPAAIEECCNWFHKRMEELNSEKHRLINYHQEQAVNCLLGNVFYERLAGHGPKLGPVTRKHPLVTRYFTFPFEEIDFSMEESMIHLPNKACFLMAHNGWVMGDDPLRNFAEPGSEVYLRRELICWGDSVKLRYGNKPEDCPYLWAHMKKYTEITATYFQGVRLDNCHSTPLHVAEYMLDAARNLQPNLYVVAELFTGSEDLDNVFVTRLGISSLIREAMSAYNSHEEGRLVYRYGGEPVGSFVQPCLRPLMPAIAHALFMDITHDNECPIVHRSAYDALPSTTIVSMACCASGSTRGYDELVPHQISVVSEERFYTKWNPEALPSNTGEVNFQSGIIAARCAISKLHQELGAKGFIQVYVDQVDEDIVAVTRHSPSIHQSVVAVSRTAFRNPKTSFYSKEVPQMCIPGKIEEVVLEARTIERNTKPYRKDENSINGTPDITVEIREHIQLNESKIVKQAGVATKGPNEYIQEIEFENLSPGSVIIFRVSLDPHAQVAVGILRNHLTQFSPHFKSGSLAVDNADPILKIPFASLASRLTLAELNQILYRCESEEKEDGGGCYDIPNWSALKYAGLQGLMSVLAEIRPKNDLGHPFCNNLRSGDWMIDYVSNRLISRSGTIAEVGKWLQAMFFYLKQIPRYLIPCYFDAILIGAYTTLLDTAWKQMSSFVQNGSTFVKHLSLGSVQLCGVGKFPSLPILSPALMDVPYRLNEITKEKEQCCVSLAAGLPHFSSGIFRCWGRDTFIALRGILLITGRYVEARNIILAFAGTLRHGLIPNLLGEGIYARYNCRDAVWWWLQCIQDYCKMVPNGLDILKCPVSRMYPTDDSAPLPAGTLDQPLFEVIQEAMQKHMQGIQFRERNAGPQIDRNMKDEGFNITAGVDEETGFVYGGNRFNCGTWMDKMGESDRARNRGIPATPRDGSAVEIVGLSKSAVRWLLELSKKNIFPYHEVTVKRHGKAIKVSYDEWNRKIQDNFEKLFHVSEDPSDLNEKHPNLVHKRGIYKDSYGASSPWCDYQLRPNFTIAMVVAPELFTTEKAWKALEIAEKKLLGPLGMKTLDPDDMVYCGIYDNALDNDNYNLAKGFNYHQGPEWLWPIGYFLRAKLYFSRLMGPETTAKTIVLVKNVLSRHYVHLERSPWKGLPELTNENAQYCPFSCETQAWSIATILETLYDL
inactive: [1] 0 | silmitasertib 0.035 | [2] 0.001 | entospletinib -0.018
active: vorinostat -0.275

ARHGAP21 (UniProt Q5T5U3)
inactive: [1] 0.021 | silmitasertib 0.014 | [2] -0.041 | entospletinib -0.104
active: vorinostat -0.364

AGGF1 (UniProt Q8N302)
inactive: [1] 0.135 | vorinostat 0.059 | silmitasertib -0.06 | [2] 0 | entospletinib -0.015

AGPAT1 (UniProt Q99943)
inactive: [1] -0.027 | silmitasertib 0.106 | [2] -0.029 | entospletinib 0.003
active: vorinostat -0.27

ABHD16A (UniProt O95870)
inactive: [1] 0.007 | silmitasertib -0.1 | [2] -0.056 | entospletinib -0.01
active: vorinostat 0.906

AP3D1 isoform 5 (UniProt O14617)
Chain of UniProt O14617 (O14617 whole entry, looked up): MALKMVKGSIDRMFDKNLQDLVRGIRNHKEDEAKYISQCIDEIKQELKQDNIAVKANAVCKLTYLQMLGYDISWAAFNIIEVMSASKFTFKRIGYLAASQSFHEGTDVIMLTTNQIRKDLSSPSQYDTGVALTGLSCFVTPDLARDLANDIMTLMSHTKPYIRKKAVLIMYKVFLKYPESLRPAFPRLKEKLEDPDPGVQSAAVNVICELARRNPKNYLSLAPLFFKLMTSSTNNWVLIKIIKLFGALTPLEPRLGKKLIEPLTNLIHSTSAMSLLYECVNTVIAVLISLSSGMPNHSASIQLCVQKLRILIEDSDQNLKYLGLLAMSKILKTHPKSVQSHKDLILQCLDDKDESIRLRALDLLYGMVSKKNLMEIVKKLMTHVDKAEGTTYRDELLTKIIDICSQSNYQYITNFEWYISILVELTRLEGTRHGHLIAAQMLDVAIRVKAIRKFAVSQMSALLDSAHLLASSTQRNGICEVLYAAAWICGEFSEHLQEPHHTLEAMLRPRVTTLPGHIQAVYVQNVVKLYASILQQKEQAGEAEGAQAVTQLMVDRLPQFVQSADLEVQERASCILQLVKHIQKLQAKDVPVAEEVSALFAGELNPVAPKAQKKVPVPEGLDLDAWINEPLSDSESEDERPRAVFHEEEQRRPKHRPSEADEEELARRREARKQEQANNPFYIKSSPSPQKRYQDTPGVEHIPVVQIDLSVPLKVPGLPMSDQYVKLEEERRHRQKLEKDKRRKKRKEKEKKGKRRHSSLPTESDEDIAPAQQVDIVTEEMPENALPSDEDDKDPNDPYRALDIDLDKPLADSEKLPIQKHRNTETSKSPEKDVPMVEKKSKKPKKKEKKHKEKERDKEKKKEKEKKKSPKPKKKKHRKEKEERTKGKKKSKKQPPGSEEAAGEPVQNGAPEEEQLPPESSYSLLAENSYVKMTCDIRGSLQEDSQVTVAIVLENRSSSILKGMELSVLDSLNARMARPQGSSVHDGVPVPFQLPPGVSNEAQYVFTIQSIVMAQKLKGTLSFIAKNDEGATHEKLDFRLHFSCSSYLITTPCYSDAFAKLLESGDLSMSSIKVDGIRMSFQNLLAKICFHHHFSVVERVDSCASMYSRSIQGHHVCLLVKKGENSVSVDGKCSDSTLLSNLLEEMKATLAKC
inactive: [1] -0.001 | vorinostat -0.015 | silmitasertib -0.003 | [2] 0.012 | entospletinib 0.006

ACYP1 (UniProt P07311)
Chain of UniProt P07311 (P07311 whole entry, looked up): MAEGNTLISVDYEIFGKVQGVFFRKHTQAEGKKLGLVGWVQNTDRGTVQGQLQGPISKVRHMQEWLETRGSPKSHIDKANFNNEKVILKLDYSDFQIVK
inactive: [1] -0.015 | vorinostat 0.127 | silmitasertib -0.028 | [2] -0.002 | entospletinib 0.008

ASNS (UniProt P08243)
Chain of UniProt P08243 (P08243 whole entry, looked up): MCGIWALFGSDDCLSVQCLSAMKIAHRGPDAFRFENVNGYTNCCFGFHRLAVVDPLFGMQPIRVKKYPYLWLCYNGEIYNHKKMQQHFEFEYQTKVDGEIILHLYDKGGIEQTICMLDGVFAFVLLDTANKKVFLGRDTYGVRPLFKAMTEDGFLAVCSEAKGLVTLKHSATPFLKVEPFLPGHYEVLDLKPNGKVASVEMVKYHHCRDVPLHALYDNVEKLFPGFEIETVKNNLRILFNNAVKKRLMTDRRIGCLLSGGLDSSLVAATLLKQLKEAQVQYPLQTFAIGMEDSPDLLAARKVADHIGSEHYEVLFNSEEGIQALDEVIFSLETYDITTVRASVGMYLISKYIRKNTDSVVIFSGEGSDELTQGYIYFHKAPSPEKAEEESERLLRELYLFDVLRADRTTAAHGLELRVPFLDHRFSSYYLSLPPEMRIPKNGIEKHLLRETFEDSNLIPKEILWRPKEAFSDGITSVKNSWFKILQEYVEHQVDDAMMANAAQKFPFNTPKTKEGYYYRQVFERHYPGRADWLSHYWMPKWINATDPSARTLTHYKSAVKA
active: vorinostat -0.373
inactive: [1] 0.006 | silmitasertib -0.01 | [2] -0.008 | entospletinib 0.029

ACACB (UniProt O00763)
inactive: [1] -0.026 | silmitasertib 0.03 | [2] -0.009 | entospletinib 0.088
active: vorinostat -0.438

AGPAT2 (UniProt O15120)
inactive: [1] -0.234 | vorinostat 0.104 | silmitasertib -0.026 | [2] -0.052 | entospletinib 0.063

AFF4 (UniProt Q9UHB7)
inactive: [1] -0.119 | vorinostat 0.078 | silmitasertib -0.04 | [2] -0.031 | entospletinib -0.088

ALDH1L2 (UniProt Q3SY69)
inactive: [1] 0.017 | vorinostat 0.106 | silmitasertib 0.016 | [2] -0.027 | entospletinib 0.031

AIMP2 (UniProt Q13155)
inactive: [1] -0.046 | silmitasertib 0.048 | [2] 0.017 | entospletinib -0.017
active: vorinostat -0.347

ARGLU1 (UniProt Q9NWB6)
Chain of UniProt Q9NWB6 (Q9NWB6 whole entry, looked up): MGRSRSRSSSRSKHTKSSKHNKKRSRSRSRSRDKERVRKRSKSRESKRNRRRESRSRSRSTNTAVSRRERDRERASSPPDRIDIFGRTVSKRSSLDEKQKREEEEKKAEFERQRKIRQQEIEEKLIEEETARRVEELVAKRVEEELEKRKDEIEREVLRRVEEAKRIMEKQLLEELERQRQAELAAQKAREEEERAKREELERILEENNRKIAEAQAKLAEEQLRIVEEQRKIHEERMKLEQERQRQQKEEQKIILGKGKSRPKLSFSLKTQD
inactive: [1] 0.01 | vorinostat 0.116 | silmitasertib 0.008 | [2] -0.067 | entospletinib -0.054

ALDH18A1 (UniProt P54886)
Chain of UniProt P54886 (P54886 whole entry, looked up): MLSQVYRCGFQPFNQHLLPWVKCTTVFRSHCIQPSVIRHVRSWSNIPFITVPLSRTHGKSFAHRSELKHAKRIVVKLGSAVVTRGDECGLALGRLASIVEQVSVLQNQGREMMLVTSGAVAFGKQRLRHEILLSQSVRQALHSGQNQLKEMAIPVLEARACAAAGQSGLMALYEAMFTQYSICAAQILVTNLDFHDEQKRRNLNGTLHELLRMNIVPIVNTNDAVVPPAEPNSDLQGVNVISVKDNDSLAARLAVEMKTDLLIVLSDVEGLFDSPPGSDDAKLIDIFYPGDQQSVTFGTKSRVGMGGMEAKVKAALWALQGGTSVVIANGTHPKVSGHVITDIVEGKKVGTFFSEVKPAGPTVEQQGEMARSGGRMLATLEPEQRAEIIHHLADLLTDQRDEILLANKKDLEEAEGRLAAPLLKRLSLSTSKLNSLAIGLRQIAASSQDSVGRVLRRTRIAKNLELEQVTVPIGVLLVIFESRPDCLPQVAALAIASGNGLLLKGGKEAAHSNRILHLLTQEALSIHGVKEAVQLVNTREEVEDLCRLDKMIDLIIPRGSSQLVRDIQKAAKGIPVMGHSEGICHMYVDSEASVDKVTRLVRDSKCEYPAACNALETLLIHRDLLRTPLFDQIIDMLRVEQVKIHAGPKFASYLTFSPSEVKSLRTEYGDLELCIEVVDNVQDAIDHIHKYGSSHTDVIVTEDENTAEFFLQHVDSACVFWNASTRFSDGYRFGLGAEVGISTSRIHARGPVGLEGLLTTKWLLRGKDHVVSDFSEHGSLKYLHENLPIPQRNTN
active: vorinostat -0.401
inactive: [1] 0.023 | silmitasertib 0.023 | [2] -0.015 | entospletinib 0.022

AKAP8L (UniProt Q9ULX6)
inactive: [1] -0.045 | vorinostat -0.213 | silmitasertib -0.001 | [2] -0.078 | entospletinib -0.019

ABHD17A isoform 2 (UniProt Q96GS6)
active: vorinostat 0.363
inactive: [1] 0.001 | silmitasertib -0.059 | [2] -0.025 | entospletinib 0.043

ARL1 (UniProt P40616)
active: vorinostat -0.293
inactive: [1] 0.017 | silmitasertib -0.048 | [2] 0.027 | entospletinib 0.034

ASB6 (UniProt Q9NWX5)
inactive: [1] 0.116 | vorinostat -0.005 | silmitasertib -0.057 | [2] -0.019 | entospletinib 0.074

From the supplement of paper PMC10849652
